Source: PubChem BioAssay (NCATS)
“And” between values parts separate entries of the source, which are not always exact repeats. Equal entries are not always repeated. Results filed as inconclusive are left out. A number with no mark means an inactive call. The source made the active and inactive calls. Calls follow the shape of the dose curve; as a rule, active = well fitted curve in either direction with a large enough effect (not every such curve was filed as active); inconclusive = small, poorly fitted or top-dose-only effect, or another doubt; inactive = flat fitted curve, though single readings scatter.

Test: NFAT Signaling Pathway (AID 444)
Details: Jurkat NFAT-bla M1, carbachol, beta-lactamase ratio, 5 h; at 7.69 µM (top of the series)
Description: NCGC Assay Overview: The nuclear factor of activated T cells (NFAT) family of transcription factors has been found primarily in most immune system cells and some other non-immune cells. NFAT plays the immunomodulatory role, primarily in T-cell activation and differentiation. NFAT target genes are also involved in the regulation of apoptosis and differentiation in non-immune cell types. The NFAT sequence was engineered to the upstream of the ?-lactamase reporter gene and transfected into Jurkat cells with co-transfection of muscarinic receptor1 [provided by Invitrogen Corp]. When an extracellular stimulus, such as carbachol, binds to the GPCR M1 receptor, it stimulates a signaling cascade that activates NFAT response element and ?-lactamase expression by phosphorylating the NFAT binding protein. This cell based ?-lactamase reporter gene assay can accurately monitor any changes occurring along the NFAT pathway, and can be used for screening small molecule inhibitor or activator upon activation by carbachol EC50 concentration. A small molecular library were screened in a titration series resulting in AC50s (can be either IC50s or EC50s).
NCGC Assay Protocol Summary: The cells were prepared in RPMI 1640 medium containing 0.1% dialyzed FBS and 25 mM HEPES at 1.6 x 10^6cell/ml. The assay was performed in 1536-well plate format as follows: 5 ul of cell preparation 23 nl of compounds 1ul of carbachol (final concentration 1 uM) Briefly centrifuge the plates and incubate at 37 °C for 5 hours 1 ul of CCF4 dye mixture Incubate the plates at RT for 1 hour Read the plate in EnVision plate reader (Ex= 405nm, and Em1=460nm and Em2=530nm). The %Activity was determined from the ratio of 460nm/530nm. Data normalization and AC50 calculations were accomplished using GeneData software.
% is scaled to controls: 0 for no effect and ±100 for the full control effect.

Row | SMILES | activity change, negative = inhibition
1 | Cc1cc(N)c2cc(NC(=O)Nc3ccc4nc(C)cc(N)c4c3)ccc2n1 | -11.7%
2 | OC(CCN1CCCCC1)(c1ccccc1)c1ccccc1 | -73.6% (active)

Same assay, conditions: Jurkat NFAT-bla M1, carbachol, beta-lactamase ratio, 5 h; at 17.2 µM (top of the series)

Row | SMILES | activity change, negative = inhibition
3 | NCCCC[C@H](N[C@@H](CCc1ccccc1)C(=O)O)C(=O)N1CCC[C@H]1C(=O)O | -2.99%
4 | COc1c(C)c2c(c(O)c1C/C=C(\C)CCC(=O)O)C(=O)OC2 | -1.42%
5 | CC(CCc1ccccc1)NCC(O)c1ccc(O)c(C(N)=O)c1 (stereo not given) | 9.12%
6 | CC(=O)O[C@]1(C(C)=O)CC[C@H]2[C@@H]3C[C@H](C)C4=CC(=O)CC[C@]4(C)[C@H]3CC[C@@]21C | 6.28%
7 | Cc1cccc(C)c1NC(=O)CN1CCN(CCCC(c2ccc(F)cc2)c2ccc(F)cc2)CC1 | 5.94%
8 | CCCn1c(=O)[nH]c(=O)c2[nH]cnc21 | -21.8%
9 | CCCCCCCCCCCCCCCC[N+](C)(C)CCN(Cc1ccc(OC)cc1)c1ncccn1 | 8.86%
10 | CCCC(=O)Nc1ccc(OCC(O)CNC(C)C)c(C(C)=O)c1 (stereo not given) | -15.3%
11 | CN1CCC(=C2c3ccccc3Sc3ccccc32)CC1 | -31.6% (active)
12 | CC(C)NC[C@@H](O)COc1cccc2ccccc12 | 5.75% and 5.85% and -11.9%
13 | COc1cc(-c2ccc(=O)[nH]n2)ccc1OC(F)F | -13.5%
14 | C[C@H](CCC(=O)O)[C@H]1CC[C@H]2[C@@H]3C(=O)C[C@@H]4CC(=O)CC[C@]4(C)[C@H]3CC(=O)[C@]12C | 13.3%
15 | CC(C)(Oc1ccc(Cl)cc1)C(=O)O | 15.7%
16 | Nc1nc2ncc(CNc3ccc(C(=O)N[C@@H](CCC(=O)O)C(=O)O)cc3)nc2c(=O)[nH]1 | 2.08%
17 | CC(=O)Oc1ccc(C(c2ccc(OC(C)=O)cc2)c2ccccn2)cc1 | 7.84% and -13.9%
18 | CCN(CC)C(=O)N1CCN(C)CC1 | -7.87%
19 | OC(CCN1CCCCC1)(c1ccccc1)c1ccccc1 | -42.4% (active) and -77.8% (active)
20 | CC(=O)OCC(=O)[C@@]1(O)CC[C@H]2[C@@H]3CCC4=CC(=O)C=C[C@]4(C)[C@H]3[C@@H](O)C[C@@]21C | -6.54%
21 | Oc1cc(O)c2c(c1)O[C@H](c1ccc(O)c(O)c1)[C@H](O)C2 | -6.82% and 0.191%
22 | C[N+]1(CCCCC[N+]2(C)CCCC2)CCCC1 | -12.7%
23 | CCCCOc1cc(C(=O)NCCN(CC)CC)c2ccccc2n1 | 3.91% and -0.708% and -6.28%
24 | CCn1cc(C(=O)O)c(=O)c2cnc(N3CCCC3)nc21 | 5.83%
25 | CC(O)(P(=O)(O)O)P(=O)(O)O | -2.6%
26 | C1CCc2nnnn2CC1 | -9.11%
27 | O=C(COc1ccc(Cl)cc1)N1CCN(Cc2ccc3c(c2)OCO3)CC1 | 15.3%
28 | Cc1ccnc(NS(=O)(=O)c2ccc(N)cc2)n1 | 0.552%
29 | CC(C)N=C(N)/N=C(\N)Nc1ccc(Cl)cc1 | -11%
30 | C[C@@H]1C[C@H]2[C@@H]3CCC4=CC(=O)C=C[C@]4(C)[C@@]3(F)[C@@H](O)C[C@]2(C)[C@H]1C(=O)CO | -16.3%
31 | O=C1c2ccccc2C(=O)C1c1ccccc1 | -11.7%

Same assay, conditions: Jurkat NFAT-bla M1, carbachol, beta-lactamase ratio, 5 h; at 38 µM (top of the series)

Row | SMILES | activity change, negative = inhibition
32 | CCCn1c(=O)[nH]c(=O)c2[nH]cnc21 | 4.56%
33 | CC(C)COC(=O)OCN1C(=O)CN(CCN2CC(=O)N(COC(=O)OCC(C)C)C(=O)C2)CC1=O | 7.64%
34 | CC(C)NC[C@@H](O)COc1cccc2ccccc12 | 4.84% and 0.806%
35 | COc1cc(-c2ccc(=O)[nH]n2)ccc1OC(F)F | -7.13%
36 | CN1CCC[C@@H]1c1cccnc1 | -1.61%
37 | Oc1cc(O)c2c(c1)O[C@H](c1ccc(O)c(O)c1)[C@H](O)C2 | -2.11%
38 | C[N+]1(CCCCC[N+]2(C)CCCC2)CCCC1 | -8.15%
39 | O=C1CCC(c2ccc(-n3ccnc3)cc2)=NN1 | 3.77%
40 | C1CCc2nnnn2CC1 | -6.06%
